From PubChem
TGFb SMAD3 inh: TGF-b pathway inhibition; HepG2 CAGA-GFP TGF-b/SMAD3 reporter, GFP fluorescence, 18 h; TGF-beta stimulated, 500 pg/mL final; Potency, µM (doses to about 46.1 µM), hits mostly inhibitors; 1.2% of 410,000 active; AID 588855; further: nearly all actives have a fitted effect of over 65% in size
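GFP signal (ex488/em500-530) from TGF-beta-stimulated HEPG2 CAGA-GFP cells, 500 pg/mL final, 18 h at 37 degrees C in DMEM plus 1% FBS, normalized to unstimulated and DMSO-stimulated controls.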
S2 tox: cell viability loss in ATXN counter-screen. 0.49% of 400,000 active. S2 cells (HEK-293 line with an ATXN2-luciferase reporter) viability, CellTiter-Fluor protease fluorescence, 24 h. Potency, µM (highest dose often 56.7 µM), actives largely listed as cytotoxic. AID 651635; further: nearly all actives have a fitted effect of over 40% in size
ATXN2 expr inh: reduces ATXN2 reporter expression in HEK-293 cells. HEK-293 ATXN2-luciferase reporter, luminescence, 24 h. Potency, µM (doses to about 57 µM), actives largely listed as inhibitors. 0.72% of 360,000 active. AID 1745845; further: nearly all actives have a fitted effect of over 55% in size
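qHTS (up to 57 uM final) was run with 24 h compound exposure of reporter cells at 37 °C. Each well was multiplexed: SteadyGlo luminescence measured ATXN2-luciferase expression after a fluorogenic Gly-Phe-AFC viability readout (25 uM final).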
LDHA block: blocks human lactate dehydrogenase A; 0.15% of 480,000 active; P00338; purified LDHA, NADH/diaphorase-resazurin fluorescence; active compounds read low; activity change, % (values are at about 110 or 230 µM); in the data active means activity change below about -30%; inconclusive means mostly about -25% to -30%
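Human LDH5 at 2 nM final in Tris HCl pH 7.4 with 0.06 mM NADH and 0.2 mM pyruvate, reacted 5 minutes at room temperature. Remaining NADH coupled via diaphorase/resazurin; resorufin fluorescence read at 0 and 20 minutes, normalized to enzyme-free and DMSO wells.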
IDH1 R132H inh: human IDH1 R132H inhibition | O75874 | IDH1-R132H enzyme, NADPH consumption, diaphorase/resazurin fluorescence | Potency, µM (highest dose often 76.6 µM), usual class: inhibitors | 0.093% of 390,000 active | AID 602179; further: nearly all actives have a fitted effect of over 65% in size
Target sequence (O75874 whole entry R132H, stated change not applied): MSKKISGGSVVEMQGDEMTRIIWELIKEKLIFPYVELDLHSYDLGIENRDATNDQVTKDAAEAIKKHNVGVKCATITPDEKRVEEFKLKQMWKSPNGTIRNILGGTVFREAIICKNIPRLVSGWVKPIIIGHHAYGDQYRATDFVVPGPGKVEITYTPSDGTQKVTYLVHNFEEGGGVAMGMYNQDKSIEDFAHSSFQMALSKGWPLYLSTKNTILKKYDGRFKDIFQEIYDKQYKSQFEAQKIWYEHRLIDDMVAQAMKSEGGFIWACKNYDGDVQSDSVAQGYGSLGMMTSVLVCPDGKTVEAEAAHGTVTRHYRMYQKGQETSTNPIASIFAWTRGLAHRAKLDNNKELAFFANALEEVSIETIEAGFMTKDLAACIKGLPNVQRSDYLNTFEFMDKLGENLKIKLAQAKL
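IDH1-R132H (0.5 ug/mL) preincubated 30 min with compound, then NADPH (0.016 mM) and alpha-KG (2 mM) added; 80 min at RT, pH 7.5. Remaining NADPH coupled via diaphorase/resazurin to fluorescence (540/590 nm); concentration-response curves normalized to no-enzyme control.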
HepG2 tox: HepG2 cytotoxicity, counter-screen for TGF-b inhibitors; 0.76% of 410,000 active; AID 588856; Potency, µM (doses to about 46.1 µM), actives largely listed as cytotoxic; HepG2 CAGA-GFP viability, ATP luminescence, 18 h
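HepG2 CAGA-GFP cells (1000/well, DMEM with 1% FBS) received compound, then TGF-beta at 500 pg/mL final, and were incubated 18 hours at 37 degrees C. Viability was read by CellTiter-Glo luminescence. Media-only wells were set as complete cell-killing and DMSO as no toxicity.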
Numbers stand for hits; n = inactive; u = inconclusive; x = not tested or not shown; [ ] = dose if it differs, or a comment. This is a sample that favours compounds with a hit; in the whole collection about 2.2% have one here. Unless noted, the call rests on the fitted dose curve; in most records, active means well fitted curve in the direction sought with a large enough effect; inconclusive means small, poorly fitted or top-dose-only effect, or another doubt; inactive means no such curve, though single readings can be large; an effect the other way counts as inactive or inconclusive.

SMILES	TGFb SMAD3 inh	S2 tox	ATXN2 expr inh	LDHA block	IDH1 R132H inh	HepG2 tox
Cc1ccc(C)c(OCC(=O)Nn2c(C)nc3ccccc3c2=O)c1	n	n	n	n	n	n
O=C(NN1CCOCC1)c1ccn(COc2c(Cl)cccc2Cl)n1	x	x	x	n	x	x
Cc1ccc(CN2CCC(CNC(=O)Nc3ccc(Cl)cc3)C2)cc1 (centres undefined)	13µM	x	u	n	n	n
Cc1cc(C)cc(OCCCn2c(CCNC(=O)C3CCCCC3)nc3ccccc32)c1	u	x	x	n	n	n
O=C1C=Cc2cccc3ccc(O)c1c23	n	n	7.08µM	n	n	n
Cc1cc(C)n(-c2nc(NCCN(C)C)c3c4c(sc3n2)CCCC4)n1	u	22.4µM	14.1µM	n	n	4.47µM
Cc1[nH]c2ccccc2c1C1(O)C(=O)N(Cc2ccc(Cl)cc2)c2ccccc21 (centres undefined)	x	x	x	n	x	n
CC1=CC(C)(C)Nc2ccc(OC(=O)c3ccco3)cc21	n	u	31.6µM	n	n	n
O=C(C1CCCCC1)N1CCN(c2ccnc3cc(Cl)ccc23)CC1	n	u	18µM	n	n	n
CCCn1c(NC(=S)Nc2ccccc2)nc2ccccc21	u	n	n	n	n	n
CCCOc1ccc(Nc2nc(SC)ncc2C(=O)OCC)cc1	n	n	n	n	n	n
COc1ccc(OC)c(-n2c(-c3cccc(S(=O)(=O)N(C)C)c3)n[nH]c2=S)c1	n	n	n	n	n	n
O=C(COCc1nc2ccccc2c(=O)[nH]1)Nc1nc(-c2ccc3c(c2)CCC3)cs1	x	x	x	-31	x	x
O=c1c(Cc2ccccc2)c(O)c2cccc3c4c(n1c23)CCCC4	14.1µM	u	n	n	n	n
COCCN=c1scc(-c2ccco2)n1/N=C/c1ccc(O)c(O)c1O	n	n	n	n	n	n
COc1cc(OC)c(OC)cc1/C=N/NC(=O)c1cnccn1	n	n	n	n	n	n
CSc1ccc(CNC(=O)c2cc3c(=O)n(Cc4ccco4)ccc3nc2C)cc1	11µM	x	x	n	n	n
COC(=O)c1ccc2nc(NC(=O)CSCC(=O)OCC(=O)c3ccccc3)sc2c1	n	n	n	n	n	n
CC(=O)c1ccc(NS(=O)(=O)c2ccc3[nH]c(=O)[nH]c3c2)cc1	n	x	x	n	u	n
NC[C@H](Cc1ccccc1)NCCCCC1CCCCC1	n	n	n	n	n	n
COc1ccc(CC(N)c2csc(NC(=O)C(c3ccccc3)c3ccccc3)n2)cc1 (centres undefined)	u	u	u	n	x	11.2µM
CCc1cccc(C)c1Nc1c(-c2cccc(O)c2)nc2cnccn12	11µM	n	n	n	n	n
Cc1c(NC(=O)CN(c2cccc(Cl)c2Cl)S(C)(=O)=O)c(=O)n(-c2ccccc2)n1C	x	x	x	n	x	x
CCc1ccc2occ(CC(=O)Nc3c(C(=O)Nc4ccc(C)cc4)oc4ccccc34)c2c1	n	n	n	n	n	16µM
CCCNC(=O)c1nnsc1S(=O)(=O)c1ccc(Cl)cc1	u	u	n[11.3 µM]	n	n	18µM
SMILES	TGFb SMAD3 inh	S2 tox	ATXN2 expr inh	LDHA block	IDH1 R132H inh	HepG2 tox
COc1cc(CNc2ccc3[nH]c(=O)[nH]c3c2)ccc1OCc1ccc(F)cc1	n	n	n	n	n	n
CNC[C@H](CC1CCCCC1)NC[C@H](Cc1ccccc1)NCCC12CC3CC(CC(C3)C1)C2	u	16µM	n	n	n	13µM
O=C(C1CCC1)N1CCN(c2ccnc3cc(Cl)ccc23)CC1	n	u	x	n	n	n
CCOC(=O)C1CCCN(C(=O)Cn2sc3nc(C)cc(C)c3c2=O)C1 (centres undefined)	u	u	u	n	n	n
O=C(OCc1cc(=O)n2nc(-c3cccs3)sc2n1)c1cccc(Cl)c1	n	n	n	n	n	n
Cc1cc2nc(-c3ccc[nH]c3=O)n(Cc3ccc(F)cc3)c2cc1C	n	n	n	n	n	n
Cc1ccc(-c2noc(CN(C)C(=O)Nc3ccc(F)cc3)n2)cc1	n	n	n[11.3 µM]	n	n	n
CC(C)(C)c1ccc(-c2nc(SCC(=O)Nc3ccc(Cl)cc3)[nH]c(=O)c2C#N)cc1	u	x	x	-31	n	n
O=C(Nc1ccc(Cl)cc1)N1CCc2ccccc2C1	n	n	n	n	n	n
O=C(Nc1nnc(-c2cccs2)o1)c1cccc(C(F)(F)F)c1	u	u	16µM	n	n	n
CC1CCN(S(=O)(=O)c2cn(CC(=O)Nc3ccc(-c4ccno4)cc3)cn2)CC1	x	x	x	n	x	x
CN1C/C(=C/c2ccccc2[N+](=O)[O-])C(=O)/C(=C\c2ccccc2[N+](=O)[O-])C1	3.2µM	x	u	n	n	n
CN(C)CCNC(=O)c1cccc(-c2cc(NC=O)c3ncc(-c4cccc(C(F)(F)F)c4)n3c2)c1	u	28µM	22µM	n	x	20µM
Cc1[nH]c(=O)[nH]c(=O)c1S(=O)(=O)Nc1ccc(Br)cc1	x	x	x	n	x	x
O=C(Cc1ccc(Cl)cc1)Nc1ccc(C(=O)N2CCCCC2)cc1	n	n	n	n	n	n
O=S(=O)(c1ccccc1)N(CC(O)Cn1c2ccccc2c2ccccc21)c1ccccc1 (centres undefined)	u	u	u	n	n	n
S=C(NC1CCCCC1)N1CCN(C2CCCCC2)CC1	u	n	n	n	n	18µM
Cc1ccc2nc(NC(=O)CSCC(=O)OCC(=O)c3ccc(Br)cc3)sc2c1	n	n	5.6µM	n	n	n
c1ccc(CNc2nc(N3CCN(Cc4ccccc4)CC3)nc3ccccc23)cc1	u	n	u	n	n	28µM
COc1cc(Nc2nc(SCc3ccccc3Cl)nc3ccccc23)cc(OC)c1	11µM	x	x	n	n	n
CCn1ncc(C2=NOC(C(=O)NCC(C)C)C2)c1C (centres undefined)	n	u	n	n	n	n
O=C(c1nc(-c2cccnc2)no1)N1CCN(c2ccc(F)cc2)CC1	x	x	x	-33	x	x
COC(=O)C1CCN(Cc2ccc3c(c2)CN(C(=O)c2ccc(-n4cnnn4)cc2)CCO3)CC1	x	n	x	x	x	x
Cc1ccc(-c2nn(-c3ccccc3)cc2NC(=O)c2ccccc2)cc1	n	u	n	n	n	n
COc1ccc(OC)c(N(CCN2C(=O)c3ccccc3C2=O)C(=O)CCl)c1	u	1.6µM	x	n	n	n
COCCNc1nc(NCC2CCCCC2)c2sc(-c3ccccc3)cc2n1	u	18µM	35µM	n	x	n
CCOC(=O)N1CCN(c2ccc(S(=O)(=O)N3CCOCC3)cc2[N+](=O)[O-])CC1	n	n	n	n	n	n
